Compound activity: PubChem, The Scripps Research Institute Molecular Screening Center
hgDAF-12 ag: H. glycines DAF-12 receptor agonists, primary screen, cell-based, luminescence, HEK293, GAL4 fusion, UAS-luciferase | Nuclear hormone receptor DAF-12 (Heterodera glycines), GAL4 fusion | HEK293 GAL4-hgDAF12 UAS-luciferase reporter, agonist luminescence; normalized to butyrate control | activation, % at 6.8 µM | actives 1.8% (n = 370,000) | AID 687014, 2013;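 active means activation above a cutoff set at the mean of all screened compounds plus 3 SD, cut at about 10% in these data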;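 further: 0% = DMSO wells and 100% = sodium butyrate wells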
FXN GAA850 act: FXN promoter activators, primary screen, cell-based, luciferase luminescence, HEK293 lucGAA850; HEK293 lucGAA850 FXN promoter luciferase reporter, 24 h; percent of 10 µM SAHA response; activation, % at 6 µM; actives 0.56% (n = 360,000);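 active means activation above the average of all compounds screened plus 3 SD, cutoff fixed separately per campaign, cut at about 7.5% in these data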;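 further: 0% = DMSO wells and 100% = 10 µM SAHA wells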
ssDAF12 agonist: S. stercoralis DAF-12 nuclear receptor activators, primary screen, cell-based, luminescence, HEK293, GRIP1 co-expression, lit1-tk-luc; Nuclear hormone receptor DAF-12 (Strongyloides stercoralis); HEK293 ssDAF-12/GRIP1 lit1-tk-luc reporter; % of 3 µM dafachronic acid response; activation, % at 6.8 µM; actives 1% (n = 370,000); AID 652126, 2013;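 active means activation above the mean over all tested compounds plus 3 SD, cut at about 0.9% in these data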;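 further: 0% = DMSO-only wells and 100% = 3 µM delta7-dafachronic acid wells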
DAX1 inh-1: DAX1 (NR0B1) inhibitors, primary screen, cell-based, HEK293, Gal4-DAX1, luciferase luminescence | Nuclear receptor subfamily 0 group B member 1 (Homo sapiens), P51843 | HEK293 Gal4-DAX1 luciferase reporter | inhibition, % at 6.75 µM | actives 0.99% (n = 340,000);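 active means inhibition above the mean over all tested compounds plus 3 SD, cut at about 4.2% in these data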;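 further: 0% = DAX1-transfected cells with DMSO and 100% = empty-vector control cells with DMSO; inhibition shows as a rise in luminescence from relieved DAX1 repression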
Target sequence (P51843 207-470 limits assumed): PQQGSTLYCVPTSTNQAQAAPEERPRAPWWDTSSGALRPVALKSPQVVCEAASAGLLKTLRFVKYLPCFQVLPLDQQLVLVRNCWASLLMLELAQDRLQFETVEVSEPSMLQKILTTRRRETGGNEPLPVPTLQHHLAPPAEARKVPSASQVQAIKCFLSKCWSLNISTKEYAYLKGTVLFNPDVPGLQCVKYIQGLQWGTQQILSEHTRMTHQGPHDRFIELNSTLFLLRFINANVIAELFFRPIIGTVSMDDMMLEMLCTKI
DAX1 inh-2: DAX1 (NR0B1) inhibitors on StAR promoter, primary screen, cell-based, luminescence, SF-1 (NR5A1), full-length DAX-1; AID 652010, 2013; actives 1.1% (n = 370,000); HEK293T StAR-luciferase reporter, SF-1/DAX-1 repression relief; inhibition, % at 6.8 µM;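 active means inhibition above the mean over all tested compounds plus 3 SD, cut at about 3.6% in these data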;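 further: 0% = DAX-1 cells with DMSO and 100% = cells lacking DAX-1 with DMSO; higher inhibition means more luminescence from relief of DAX-1 repression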
hcDAF12 agonist: H. contortus DAF-12 nuclear receptor activators, primary screen, cell-based, luminescence, HEK293, lit1-tk-luc reporter; HEK293 hcDAF-12 lit1-tk-luc reporter; 0% DMSO, 100% Δ7-dafachronic acid; activation, % at 6.8 µM; actives 1.4% (n = 370,000);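 active means activation above the mean of all tested compounds plus 3 SD, cut at about 5.5% in these data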;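 further: 100% = response to 3 µM Δ7-dafachronic acid high control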
GAA30 FXN cntr: GAA30 FXN promoter activators, confirmation, counter-screen for GAA850 frataxin promoter activator project, cell-based, luminescence, HEK293, lucGAA30, triplicate; shares compounds with FXN GAA850 act; HEK293 lucGAA30 FXN promoter luciferase, 24 h; DMSO = 0%, 5 µM ipriflavone = 100%; activation, % at 6 µM; actives 66% (n = 1,900); AID 588350, 2011;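 active means mean activation above the mean of solvent-only control wells plus 3 SD, cut at about 22% in these data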;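 further: counterscreen of GAA850 promoter hits where activity marks nonselective or luminescence artifacts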
FXN GAA850 conf: FXN GAA850 promoter activators in reporter cells, confirmation, cell-based, luminescence, HEK293 lucGAA850, triplicate | actives 86% (n = 1,900) | activation, % at 6 µM | HEK293 lucGAA850 FXN promoter luciferase reporter, 24 h; 100% = activation by SAHA | shares compounds with FXN GAA850 act | AID 588351, 2011;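 active means mean activation above a set limit taken from the primary screen, cut at about 8% in these data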;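 further: 0% = DMSO wells and 100% = 10 µM SAHA wells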
Active calls of the source: *; . = no result given. Most compounds without a hit are left out; they make up all but 4.5% or so of the library.

SMILES	hgDAF-12 ag	FXN GAA850 act	ssDAF12 agonist	DAX1 inh-1	DAX1 inh-2	hcDAF12 agonist	GAA30 FXN cntr	FXN GAA850 conf
CCCC(C(=O)NC1CCCC1)N(Cc1ccc(OC)cc1)C(=O)c1snc(C(N)=O)c1N (stereo unspecified)	-1	-1	-1	0	0	-2	.	.
Cc1ccc(C(=O)C(C)N(C(=O)c2ccc(Cl)cc2Cl)N2C(=O)CCCC2=O)cc1 (stereo unspecified)	-2	0	-1	1	0	-1	.	.
CN(C)/C=C/C(=O)c1ccc(Oc2ccccc2)cc1	-2	7.8*	-2	1	0	-1	103*	33*
Cc1ccc(S(=O)(=O)n2c(C)nc3ccccc32)cc1	-1	3	-1	1	0	-2	.	.
COc1ccc(-n2c(SCC(=O)O)nc3sc4c(c3c2=O)CCCC4)cc1	-2	8.3*	-1	2	0	-2	22*	15*
Cc1nn(Cc2ccccc2)c(C)c1NC(=O)CCCn1nc(C)c([N+](=O)[O-])c1C	1	8.4*	-1	-2	-1	-2	7	1
COc1ccc(NC(=O)C2C(=O)NC3(C)CC2c2ccccc2O3)cc1 (stereo unspecified)	-1	13*	-1	1	0	-2	21	7
Cc1cc(O)c(-c2cc(O)c(C)cc2O)cc1O	-1	11*	-1	0	0	4	18	29*
OC(c1ccc2c(c1)OCO2)c1ncc(-c2cccc(C(F)(F)F)c2)[nH]1 (stereo unspecified)	-1	1	-2	.	-1	1	.	.
C=CCN1C(=O)[C@H](CC(=O)N2CCSCC2)[C@@]2(C(=O)OCC)CCCC=C12	1	.	0	.	1	-3	.	.
COC(=O)c1sc2nc(C)nc(SCC(=O)Nc3sccc3C(N)=O)c2c1C	0	2	-1	-1	-2	1	.	.
COc1ccccc1Nc1nc(Cl)c(C=O)s1	2	11*	-1	0	-2	1	53*	47*
CCCCCCNC(=O)C1CSCCS(=O)(=O)N1Cc1ccccc1 (stereo unspecified)	0	.	-1	.	0	-4	.	.
CCN(C(=O)[C@@H]1CC(=O)O[C@@H]1c1ccccc1)c1ccccc1	-1	.	-1	.	-1	-3	.	.
COc1ccccc1Oc1ccc(N/C=C/C(=O)c2ccco2)cc1	9	12*	-1	1	2	4	83*	34*
O=C(CCc1ccccc1)N[C@H]1[C@H](OC(=O)c2cccnc2)CCC[C@@]12C(=O)N(Cc1ccccc1)c1ccccc12	0	.	-2	.	-1	-2	.	.
CCCCOc1ccc(C(=O)NCC2(c3ccc(OC)cc3)CCOCC2)cc1	-3	16*	-1	-2	0	-1	13	6
Cc1ccc(-c2nn3c(C)nnc3s2)cc1NC(=O)c1ccco1	3	14*	-1	1	-2	1	26*	6
CCN(Cc1ccccc1)C(=O)Cc1c[nH]c2ccccc12	-2	0	0	-1	0	5	.	.
COC(=O)c1ccc(NC(=O)c2ccc3nccnc3c2)cc1	3	-1	-1	-1	0	-3	.	.
